The values that follow come from PubChem BioAssay (NCI).

The panel holds about 83,000 compounds, 20% with a hit somewhere; the sample as a whole holds those more often.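 Single-dose data. Exposure time 48 hours. Values below 10 considered active.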 A number with no mark means an inactive call. Activity calls are given as the source filed them.

Some test systems named below: HCT-15 colon; HT29 colon; SNB-75 CNS; SNB-19 CNS; U251 CNS; PC-3 prostate; SK-MEL-5 melanoma; UACC-62 melanoma; LOX IMVI melanoma; SK-MEL-28 melanoma; SK-MEL-2 melanoma; EKVX NSCLC; SN12C renal; UO-31 renal; TK-10 renal; ACHN renal; CAKI-1 renal; A498 renal; CCRF-CEM leukemia; MOLT-4 leukemia.
What all share (assay): NCI-60 one-dose screen, 48 h (100 = growth as untreated, 0 = no growth, -100 = all killed)
Settings in all cases: 10 µM unless noted

`CC(=O)[C@H]1CCC/C=C/[C@@H]2C[C@H](O)C[C@H]2[C@H](O)/C=C/C(=O)O1`: the growth was 11.9% in the assay with HCT-15 colon; 4.12% (active) in the assay with HT29 colon; 38.4% in the assay with SNB-75 CNS; 28.6% with SNB-19 CNS; 20.5% with U251 CNS; 27.6% with PC-3 prostate. The growth was -94% (active) with SK-MEL-5 melanoma; 12.3% in the assay with UACC-62 melanoma; -63% (active) with LOX IMVI melanoma; -16.6% (active) with SK-MEL-28 melanoma; -14.3% (active) in the assay on SK-MEL-2 melanoma; 6.77% (active) in the assay on EKVX NSCLC. The growth was 9.7% (active) with SN12C renal; 1.16% (active) with UO-31 renal; 30.8% with TK-10 renal; 5.56% (active) with ACHN renal; -15.7% (active) in the assay with CAKI-1 renal; -42.8% (active) in the assay on A498 renal. Also, the growth in the assay with CCRF-CEM leukemia was 9.09% (active); with MOLT-4 leukemia it was -41.3% (active).

For `O=Cc1ccc(-c2cn3ccnc3c(-c3ccc4ncn(Cc5ccccc5)c4c3)n2)cc1`, the growth in the assay with HCT-15 colon is 50.9%; in the assay with HT29 colon, 82.5%; with SNB-75 CNS it was 78.6%; with SNB-19 CNS, 85.6%; in the assay on U251 CNS, 68%; with PC-3 prostate it was 81%. Besides, the growth is 43.5% in the assay on SK-MEL-5 melanoma; 62.9% in the assay with UACC-62 melanoma; 53.1% in the assay on LOX IMVI melanoma; 92.5% in the assay on SK-MEL-28 melanoma; 72.2% in the assay with SK-MEL-2 melanoma; 79.1% in the assay on EKVX NSCLC. In addition, the growth in the assay on SN12C renal was 79.3%; in the assay with UO-31 renal it was 17.8%; in the assay on TK-10 renal it was 99.3%; with ACHN renal, 88.4%; with CAKI-1 renal, 63.4%; in the assay on A498 renal, 88.8%. The growth is 22.1% in the assay on CCRF-CEM leukemia and 41.3% in the assay on MOLT-4 leukemia.

For the compound `Oc1ccc(OCCOc2ccc(O)cc2)cc1`, the growth is 38.4% in the assay on HCT-15 colon; 86.9% in the assay on HT29 colon; 73.8% with SNB-75 CNS; 79.2% in the assay with SNB-19 CNS; 49.5% with U251 CNS; 55.7% in the assay with PC-3 prostate. The growth in the assay on SK-MEL-5 melanoma was 26.8%; in the assay with UACC-62 melanoma, 22.5%; in the assay on LOX IMVI melanoma, 36.4%; in the assay on SK-MEL-28 melanoma, 102%; in the assay with SK-MEL-2 melanoma, 81.8%; in the assay on EKVX NSCLC it was 75.4%. For the same compound, the growth in the assay with SN12C renal was 59.6%; with UO-31 renal, 4.76% (active); with TK-10 renal, 87.9%; with ACHN renal, 6.65% (active); in the assay with CAKI-1 renal, 11.4%; with A498 renal it was 100%. For the same compound, the growth in the assay on CCRF-CEM leukemia was 58.8%; in the assay with MOLT-4 leukemia, 60.8%.

Take `O=C(Cn1c(C(=O)c2ccccc2)nc2ccccc21)c1ccc(F)cc1`: the growth with HCT-15 colon is 44.4%; with HT29 colon it was 23.3%; in the assay with SNB-75 CNS, 48.4%; with SNB-19 CNS, 74.5%; with U251 CNS, 55.1%; in the assay on PC-3 prostate, 78.2%. Further, the growth in the assay with SK-MEL-5 melanoma is 60.7%; in the assay on UACC-62 melanoma, 37.1%; in the assay on LOX IMVI melanoma, 61.3%; in the assay on SK-MEL-28 melanoma, 54%; with SK-MEL-2 melanoma, 60.7%; in the assay with EKVX NSCLC, 83.2%. The growth is 77.9% in the assay with SN12C renal; 80.6% with UO-31 renal; 67.7% in the assay with TK-10 renal; 95.8% in the assay with ACHN renal; 42.6% in the assay on CAKI-1 renal; 86.5% in the assay on A498 renal. Also, the growth in the assay with CCRF-CEM leukemia was 57.1%; in the assay with MOLT-4 leukemia it was 21.3%.

`O=C1Nc2ccc(F)cc2/C1=C\c1c(-c2ccccc2)nc2ccccn12`: the growth is 51.9% in the assay with HCT-15 colon; 52.1% in the assay with HT29 colon; 61.6% in the assay on SNB-75 CNS; 75.4% in the assay with SNB-19 CNS; 82.7% in the assay on U251 CNS; 67.5% in the assay on PC-3 prostate. The growth in the assay with SK-MEL-5 melanoma is 61.5%; with UACC-62 melanoma it was 60.7%; in the assay with LOX IMVI melanoma it was 64.1%; with SK-MEL-28 melanoma, 85.1%; in the assay on SK-MEL-2 melanoma it was 63.7%; with EKVX NSCLC, 61.8%. Further, the growth is 80.4% with SN12C renal; 46.6% in the assay with UO-31 renal; 81% in the assay on TK-10 renal; 53.4% in the assay with ACHN renal; 34.3% in the assay on CAKI-1 renal; 43.1% in the assay with A498 renal. In addition, the growth is 57.7% in the assay with CCRF-CEM leukemia and 51% in the assay with MOLT-4 leukemia.

With `O=C(CNCCN1CCOCC1)N1c2cccc3cccc(c23)N(C(=O)CNCCN2CCOCC2)C1c1cn(-c2ccccc2)nc1-c1cccc([N+](=O)[O-])c1`, the growth is 43.6% in the assay on HCT-15 colon; 7.37% (active) in the assay with HT29 colon; 57.9% in the assay with SNB-75 CNS; 77.1% with SNB-19 CNS; 55.2% in the assay with U251 CNS; 62.4% in the assay on PC-3 prostate. In addition, the growth is 57.7% in the assay with SK-MEL-5 melanoma; 94.8% in the assay on UACC-62 melanoma; 53.9% in the assay on LOX IMVI melanoma; 64% in the assay with SK-MEL-28 melanoma; 96.5% with SK-MEL-2 melanoma; 84.6% with EKVX NSCLC. Moreover, the growth in the assay with SN12C renal was 79.4%; in the assay with UO-31 renal, 65.1%; in the assay on TK-10 renal, 108%; with ACHN renal, 88.7%; in the assay with CAKI-1 renal it was 66%; in the assay on A498 renal, 84.5%. Moreover, the growth is 17.5% in the assay with CCRF-CEM leukemia and 48.5% with MOLT-4 leukemia.

Take `COc1cc2c3c(c4c5ccccc5[nH]c4c2c(OC)c1OC)C(=O)N(CCN1CCOCC1)C3=O`: the growth in the assay with HCT-15 colon is 50%; with HT29 colon, 34.2%; in the assay with SNB-75 CNS, 86.4%; in the assay on SNB-19 CNS, 51.9%; in the assay with U251 CNS, 51.8%; in the assay on PC-3 prostate, 48.4%. The growth with SK-MEL-5 melanoma is 54.7%; in the assay on UACC-62 melanoma, 43.3%; in the assay on LOX IMVI melanoma it was 45%; in the assay with SK-MEL-28 melanoma, 99.2%; with SK-MEL-2 melanoma, 73.9%; in the assay on EKVX NSCLC, 91.2%. The growth in the assay with SN12C renal was 47.8%; in the assay with UO-31 renal it was 52.4%; in the assay with TK-10 renal it was 76.2%; in the assay on ACHN renal it was 35.2%; in the assay with CAKI-1 renal, 40.9%; in the assay with A498 renal it was 54.1%. Further, the growth was 23.1% in the assay on CCRF-CEM leukemia and 6.55% (active) in the assay with MOLT-4 leukemia.

Take `CC[C@]12C=CCN3CC[C@@]4(c5cc(NC(=O)CCC(=O)O[C@H]6CC[C@H]7[C@@H]8CCC9=CC(=O)CC[C@@H]9[C@H]8CC[C@]67C)c(OC)cc5N(C)[C@H]4[C@@](O)(C(=O)OC)[C@@H]1OC(C)=O)[C@@H]32`: the growth in the assay on HCT-15 colon is 62.2%; in the assay on HT29 colon, 62.8%; with SNB-75 CNS it was 68.6%; in the assay with SNB-19 CNS, 85%; in the assay on U251 CNS it was 74.1%; in the assay with PC-3 prostate, 53.6%. Moreover, the growth in the assay with SK-MEL-5 melanoma was 43.8%; with UACC-62 melanoma, 64.1%; in the assay on LOX IMVI melanoma, 84.7%; in the assay on SK-MEL-28 melanoma, 91.7%; in the assay on SK-MEL-2 melanoma it was 81.9%; in the assay with EKVX NSCLC, 73.4%. In addition, the growth is 81.5% with SN12C renal; 53.6% with UO-31 renal; 97.4% with TK-10 renal; 87.2% with ACHN renal; 67.8% with CAKI-1 renal; 71.6% with A498 renal. For the same compound, the growth with CCRF-CEM leukemia is 62.7%; with MOLT-4 leukemia, 40.3%.
